Drawing on PubChem BioAssay (NCATS), this text covers outcome and Potency for 43 molecules.

Experiment [1] concerns the target Luciferin 4-monooxygenase (Photinus pyralis) (UniProt P08659). Briefly: Primary firefly luciferase (FLuc) qHTS assay for identification of artifact compounds. (AID 1845220). Further: nearly all actives have a fitted effect of over 60% in size. The note with it: outcome: dose series up to 54.1 µM. Put shortly:
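Cell-free, 1536-well qHTS. Buffer pH 7.6 with 0.01% Tween-20 and 0.05% BSA; 10 uM D-luciferin, 10 uM ATP; 10 nM P. pyralis luciferase; luminescence after 5 min.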

Experiment [2] is described as follows: Primary fluorescence-based thiol-reactive (MSTI) qHTS assay for identification of artifact compounds. (AID 1845221).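 Further: series mostly up to about 54 µM; thiol-reactive compounds lower the probe fluorescence signal; nearly all actives have a fitted effect of over 65% in size.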 Summed up:
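Thiol-reactive compounds detected by quenching of 4 uM MSTI fluorescence (525/598 nm) after 1 h room-temperature dark incubation in PBS pH 7.4, 2% DMSO. qHTS titration; percent inhibition Hill-fitted against Acetyl-MSTI/MSTI controls.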
(Quantitative high-throughput screening tests each substance at several concentrations.)

Experiment [3] relates to Nanoluciferase (engineered Oplophorus gracilirostris luciferase). Briefly: Primary Nanoluciferase (NLuc) qHTS assay for identification of artifact compounds. (AID 1845222). Further: series mostly up to about 54 µM. Summed up: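 Compounds are pinned into diluted (1:55) conditioned medium of NLuc-expressing S16 cells and held 15 min at room temperature protected from light. Nano-Glo substrate follows, and luminescence is read 5 min later.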

Experiment [4] can be described thus: Primary redox qHTS assay for identification of artifact compounds. (AID 1845223). Put shortly:
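Amplex Red (25 uM) and HRP (250 mU/mL) in HBSS, with compounds for 15 min, then 250 uM DTT for 30 min, room temperature, dark. Fluorescence 525/598 nm read; normalized to DMSO and 10 uM DA3003; Hill fit.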

Experiment [5] concerns the target Cytochrome P450 1A2 (Homo sapiens) (UniProt P05177). Briefly: qHTS for inhibitors of CYPIA2 against the NCATS DSHEA and TCM libraries (AID 1919976).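 Further: light from luciferin formed by CYP1A2 from a pro-luciferin substrate; series mostly up to about 37 µM.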 The text has this: Assay Development and Screening Technology Laboratory (ADST)
National Center for Advancing Translational Sciences (NCATS), Rockville, MD
National Institute of Health (NIH), Bethesda, Maryland
Dietary Supplements and Natural Products have minor oversight of their safety and efficacy. We assembled a collection of Dietary Supplements and Natural Products (DSNP) as well as Traditional Chinese Medicinal (TCM) Plant extracts, which were screened against an in vitro panel of assays, including a liver cytochrome p450 enzyme panel, CAR/PXR signaling pathways, and P-gp transporter assays, to assess their activity. This pipeline facilitated the interrogation of Natural Product-Drug Interaction (NaPDI) through prominent metabolizing pathways. In addition, we compared the activity profiles of the DSNP/TCM substances with those of an approved drug collection. Many of the approved drugs have well-annotated mechanisms of action (MOA) while the MOAs for most of the DSNP and TCM samples remain unknown. […] Overall, we highlight four significant bioactivity profiles (measured by p-values) as examples of this prediction. […] To profile potential P-gp activity, a differential cell viability was measured against two cell lines: a parental KB-3-1 human cervical adenocarcinoma cell line and the drug-resistant subline KB-8-5-11 that overexpresses P-gp. […]
9; Read; Luminescence; ViewLux plate reader. […]

The target of experiment [6] is Glutathione peroxidase 1 (Homo sapiens) (UniProt P07203). Briefly: Primary qHTS Assay for Inhibitors of Recombinant Selenoprotein Glutathione Peroxidase 1 (GPX1) (AID 1845191). Further: nearly all actives have a fitted effect of over 65% in size. Put shortly: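 10 nM GPX1 + cpd, 30 min RT; start w/ 1 mM GSH, 0.5 mM cumene hydroperoxide, 0.5 mM NADPH, 100 nM GR, 0.01% BSA; buffer 50 mM Tris-HCl pH 7.5, 2 mM EDTA, 150 mM NaCl; Fl 340/450, 0 & 15 min.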

For experiment [7], the target named is Phospholipid hydroperoxide glutathione peroxidase GPX4 (Homo sapiens) (UniProt P36969). Briefly: Primary qHTS Assay for Inhibitors of Recombinant Selenoprotein Glutathione Peroxidase 4 (GPX4) (AID 1845192). Further: nearly all actives have a fitted effect of over 65% in size. Summed up:
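NADPH consumption, followed by fluorescence at 340/450 nm between 0 and 15 min, reports GPX4 activity via coupled glutathione reductase (100 nM). Enzyme 200 nM was pre-exposed to compound 30 min; 0.5 mM cumene hydroperoxide and 1 mM GSH served as substrates.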

Records with an inconclusive call do not appear. Activity calls are given as the source filed them. The call rests on the fitted dose curve; in most records, active means well fitted curve in the direction sought with a large enough effect; inconclusive means small, poorly fitted or top-dose-only effect, or another doubt; inactive means no such curve, though single readings can be large; an effect the other way counts as inactive or inconclusive. Numbered stars: 1 amine (or outer) side, 2 acyl side, 3 side chain; on linkers, the order of the positions; unused ones are H or OH. Bridge positions count the residues as written; N and C are the ends. Square brackets hold non-standard residues; d marks the D form. Peptide text beside a SMILES is read from it. I, II: the chains in the order shown. Actinocin(9to1) = Cc1c2oc3c(C)ccc(C(=O)[*:1])c3nc-2c(C(=O)[*:2])c(N)c1=O; NMeV = CN[C@H](C(=O)O)C(C)C; Sar = CNCC(=O)O

Glutathione peroxidase 1 (Homo sapiens), sequence (P07203 whole entry, looked up): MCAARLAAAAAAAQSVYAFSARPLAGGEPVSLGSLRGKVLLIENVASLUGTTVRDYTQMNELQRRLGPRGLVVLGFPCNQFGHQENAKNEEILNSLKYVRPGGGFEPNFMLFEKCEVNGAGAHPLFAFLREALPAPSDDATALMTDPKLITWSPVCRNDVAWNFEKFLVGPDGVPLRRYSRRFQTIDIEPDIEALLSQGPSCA
Phospholipid hydroperoxide glutathione peroxidase GPX4 (Homo sapiens), sequence (P36969 whole entry, looked up): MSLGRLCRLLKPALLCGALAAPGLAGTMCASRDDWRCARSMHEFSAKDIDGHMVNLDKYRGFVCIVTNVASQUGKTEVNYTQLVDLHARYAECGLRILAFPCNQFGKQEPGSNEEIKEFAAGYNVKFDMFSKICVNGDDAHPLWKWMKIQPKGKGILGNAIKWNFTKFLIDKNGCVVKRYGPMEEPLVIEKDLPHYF
Cytochrome P450 1A2 (Homo sapiens), sequence (P05177 whole entry, looked up): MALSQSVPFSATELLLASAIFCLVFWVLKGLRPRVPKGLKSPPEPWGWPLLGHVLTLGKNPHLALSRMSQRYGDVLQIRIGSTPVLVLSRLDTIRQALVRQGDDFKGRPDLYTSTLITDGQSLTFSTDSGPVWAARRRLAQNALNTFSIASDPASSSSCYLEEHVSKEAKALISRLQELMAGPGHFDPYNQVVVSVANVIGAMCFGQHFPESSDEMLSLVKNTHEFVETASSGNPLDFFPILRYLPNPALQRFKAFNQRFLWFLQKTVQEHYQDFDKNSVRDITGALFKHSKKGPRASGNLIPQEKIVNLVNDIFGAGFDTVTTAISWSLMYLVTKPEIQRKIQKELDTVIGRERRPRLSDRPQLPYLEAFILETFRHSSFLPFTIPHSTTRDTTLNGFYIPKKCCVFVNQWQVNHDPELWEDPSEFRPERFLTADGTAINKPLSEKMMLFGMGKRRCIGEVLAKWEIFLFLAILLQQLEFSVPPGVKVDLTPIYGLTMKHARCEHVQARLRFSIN

For `CC(CCc1ccccc1)NCC(O)c1ccc(O)c(C(N)=O)c1` (stereo unspecified), the result in experiment [1] and in experiment [4] was inactive. Besides, the Potency entry in experiment [2] and in experiment [3] was “inactive” in each case.
As for `C/C=C/c1ccc(OC)cc1`, the outcome in experiment [5] was inactive.
Regarding `C[C@@H](CN(C)C)CN1c2ccccc2Sc2ccccc21`, the Potency result in experiment [6] and in experiment [7] was “inactive” throughout.
In the case of `C[C@H](CCC(=O)O)[C@H]1CC[C@H]2[C@@H]3C(=O)C[C@@H]4CC(=O)CC[C@]4(C)[C@H]3CC(=O)[C@]12C`, the Potency result in experiment [6] and in experiment [7] was “inactive” in each case.
`CCCSS/C(CCO)=C(\C)N(C=O)Cc1cnc(C)nc1N`: the Potency entry in experiment [6] and in experiment [7] was “inactive” each time.
In the case of `CC(=O)CC(c1ccc([N+](=O)[O-])cc1)c1c(O)c2ccccc2oc1=O` (stereo unspecified), the Potency result in experiment [6] and in experiment [7] was “inactive” each time.
Take `CCCCC1=NC2(CCCC2)C(=O)N1Cc1ccc(-c2ccccc2-c2nn[nH]n2)cc1`: the Potency result in experiment [6] and in experiment [7] was “inactive” throughout.
Regarding `CCCCc1nc(Cl)c(CO)n1Cc1ccc(-c2ccccc2-c2nn[nH]n2)cc1`, the Potency result in experiment [6] and in experiment [7] was “inactive” in each case.
Take `NCCCC[C@H](N[C@@H](CCc1ccccc1)C(=O)O)C(=O)N1CCC[C@H]1C(=O)O`: the Potency result in experiment [6] and in experiment [7] was “inactive” in each case.
In the case of `CC(=O)OCC(=O)[C@@]12N=C(C)O[C@@H]1C[C@H]1[C@@H]3CCC4=CC(=O)C=C[C@]4(C)[C@H]3[C@@H](O)C[C@@]12C`, the Potency result in experiment [6] and in experiment [7] was “inactive” in each case.
As for `CC1(C)O[C@@H]2C[C@H]3[C@@H]4C[C@H](F)C5=CC(=O)CC[C@]5(C)[C@H]4[C@@H](O)C[C@]3(C)[C@]2(C(=O)CO)O1`, the Potency entry in experiment [6] and in experiment [7] was “inactive” each time.
Consider `C[C@]12CCC(=O)C=C1[C@@H]1C[C@@H]1[C@H]1[C@@H]3[C@@H]4C[C@@H]4[C@@]4(CCC(=O)O4)[C@@]3(C)CC[C@@H]12`, for which the Potency entry in experiment [6] and in experiment [7] was “inactive” in each case.
For the molecule `CCCCC(=O)O[C@]1(C(=O)CO)CC[C@H]2[C@@H]3CCC4=CC(=O)CC[C@]4(C)[C@H]3[C@@H](O)C[C@@]21C`, the Potency result in experiment [6] and in experiment [7] was “inactive” each time.
Take `Cc1c(C(N)=O)cc([N+](=O)[O-])cc1[N+](=O)[O-]`: the Potency entry in experiment [6] and in experiment [7] was “inactive” each time.
Consider `COC1=CC(=O)C[C@@H](C)[C@]12Oc1c(Cl)c(OC)cc(OC)c1C2=O`, for which the Potency result in experiment [6] and in experiment [7] was “inactive” each time.
Regarding `NCCC(O)(P(=O)(O)O)P(=O)(O)O`, the Potency entry in experiment [6] and in experiment [7] was “inactive” each time.
On to `CC[C@@H](CO)NCCN[C@@H](CC)CO`, for which the Potency entry in experiment [6] and in experiment [7] was “inactive” throughout.
Regarding `COc1cc2c(cc1OC)[C@@H]1CC(=O)[C@@H](CC(C)C)CN1CC2`, the Potency result in experiment [6] and in experiment [7] was “inactive” throughout.
With `CC[N+](CC)(CCNC(=O)C(=O)NCC[N+](CC)(CC)Cc1ccccc1Cl)Cc1ccccc1Cl`, the Potency result in experiment [6] and in experiment [7] was “inactive” in each case.
On to `COC(=O)[C@H]1[C@H]2C[C@H]3c4[nH]c5ccccc5c4CCN3C[C@H]2CC[C@@H]1O`, for which the Potency result in experiment [6] and in experiment [7] was “inactive” throughout.
As to `CC(=O)Oc1ccc2c(c1)CC[C@@H]1[C@@H]2CC[C@]2(C)[C@@H](O)CC[C@@H]12`, the Potency result in experiment [6] and in experiment [7] was “inactive” in each case.
Regarding `O=C1OC2(c3ccc(O)cc3Oc3cc(O)ccc32)c2ccccc21`, the Potency entry in experiment [6] and in experiment [7] was “inactive” in each case.
For the molecule `CC1=C(C(=O)OC(C)C)C(c2cccc([N+](=O)[O-])c2)C(C(=O)OC2CN(C(c3ccccc3)c3ccccc3)C2)=C(N)N1` (stereo unspecified), the Potency entry in experiment [6] and in experiment [7] was “inactive” each time.
For the molecule `O=C1OCCN1/N=C/c1ccc([N+](=O)[O-])o1`, the Potency entry in experiment [6] and in experiment [7] was “inactive” throughout.
Consider `CN(C)CC/C=C1\c2ccccc2Sc2ccc(Cl)cc21`, for which the Potency result in experiment [6] and in experiment [7] was “inactive” each time.
As to `c1ccc(-c2ccc(C(c3ccccc3)n3ccnc3)cc2)cc1` (stereo unspecified), the Potency entry in experiment [6] and in experiment [7] was “inactive” in each case.
As to `CCN(CC)C(=O)N1CCN(C)CC1`, the Potency entry in experiment [6] and in experiment [7] was “inactive” each time.
Turning to `COC(=O)[C@@H]1CC2=CC(=O)CC[C@]2(C)[C@@]23O[C@@H]2C[C@@]2(C)[C@@H](CC[C@@]24CCC(=O)O4)[C@H]13`, the Potency result in experiment [6] and in experiment [7] was “inactive” in each case.
For `Cc1c2oc3c(C)ccc(C(=O)N[C@@H]4C(=O)N[C@H](C(C)C)C(=O)N5CCC[C@H]5C(=O)N(C)CC(=O)N(C)[C@@H](C(C)C)C(=O)O[C@@H]4C)c3nc-2c(C(=O)N[C@@H]2C(=O)N[C@H](C(C)C)C(=O)N3CCC[C@H]3C(=O)N(C)CC(=O)N(C)[C@@H](C(C)C)C(=O)O[C@@H]2C)c(N)c1=O` (I: T[dV]P[Sar][NMeV] / II: T[dV]P[Sar][NMeV]; ester I:1-I:C, II:1-II:C; linker I:N-II:N via Actinocin(9to1)), the Potency entry in experiment [6] and in experiment [7] was “inactive” throughout.
For `OC[C@@H](O)[C@@H](O[C@@H]1O[C@H](CO)[C@H](O)[C@H](O)[C@H]1O)[C@H](O)[C@@H](O)CO`, the Potency entry in experiment [6] and in experiment [7] was “inactive” each time.
`NC(CO)(CO)CO`: the Potency entry in experiment [6] and in experiment [7] was “inactive” throughout.
Regarding `C/C=C(/C(=C/C)c1ccc(O)cc1)c1ccc(O)cc1`, the Potency entry in experiment [6] and in experiment [7] was “inactive” each time.
For the molecule `COc1ccc(CCN2CCC(Nc3nc4ccccc4n3Cc3ccc(F)cc3)CC2)cc1`, the Potency result in experiment [6] and in experiment [7] was “inactive” in each case.
As to `CN1CCN(CCCN2c3ccccc3Sc3ccc(S(=O)(=O)N(C)C)cc32)CC1`, the Potency result in experiment [6] and in experiment [7] was “inactive” throughout.
On to `COc1cccc(CCc2ccccc2OCC(CN(C)C)OC(=O)CCC(=O)O)c1` (stereo unspecified), for which the Potency result in experiment [6] and in experiment [7] was “inactive” each time.
With `O=C(O)CCCCC(=O)O`, the Potency result in experiment [6] and in experiment [7] was “inactive” throughout.
Take `O=C(CCCN1CCC(O)(c2ccc(Br)cc2)CC1)c1ccc(F)cc1`: the Potency entry in experiment [6] and in experiment [7] was “inactive” each time.
Consider `CC(=O)OCC(=O)[C@@]12OC(C)(C)O[C@@H]1C[C@H]1[C@@H]3C[C@H](F)C4=CC(=O)C=C[C@]4(C)[C@@]3(F)[C@@H](O)C[C@@]12C`, for which the Potency result in experiment [6] and in experiment [7] was “inactive” throughout.
Regarding `N[C@@H](CCC(=O)N[C@@H](CS)C(=O)NCC(=O)O)C(=O)O`, the Potency entry in experiment [6] and in experiment [7] was “inactive” throughout.
Regarding `O=C(O)CNC(=O)c1ccccc1`, the Potency entry in experiment [6] and in experiment [7] was “inactive” throughout.
For `C[n+]1c2cc(N)ccc2cc2ccc(N)cc21` (tested in a mixture with another compound), the Potency entry in experiment [6] and in experiment [7] was “inactive” throughout.
On to `CCCCCCCCCCCCCCCCCC(=O)OCC(O)CO` (stereo unspecified), for which the Potency entry in experiment [6] and in experiment [7] was “inactive” in each case.
With `C#C[C@]1(OC(C)=O)CC[C@H]2[C@@H]3CCC4=C[C@@H](OC(C)=O)CC[C@@H]4[C@H]3CC[C@@]21C`, the Potency entry in experiment [6], in experiment [7], in experiment [2] and in experiment [3] was “inactive” in each case. For the same molecule, the result in experiment [1] and in experiment [4] was inactive.
